Here are results for 12 compounds from PubChem BioAssay (EPA / NIEHS).

“And” between values parts separate entries of the source, which are not always exact repeats. Equal values may be shown once. Records with an inconclusive call do not appear. Some compounds were tested as several samples or in several runs, with calls that do not always agree. The source made the active and inactive calls. The calls were made as follows: active = hit-call score of the fitted dose curve at least 0.9, where 1 is the maximum; inconclusive = response in the unintended direction; inactive = score below 0.9.

This test can be described thus: CCTE_Shafer_MEA_dev_bursting_electrodes_number: CCTE's Neural Network Formation Assay for Number of Bursting Electrodes, Shafer Lab (AID 2284043). The protocol: CCTE_Shafer_MEA_dev assay is conducted using Axion Biosystems 48 well microelectrode array (MEA) plates and Maestro recording system. Each well of the MEA plate contains a grid of 16 microelectrodes embedded in the culture surface. Electrically active cells, such as neurons, can be cultured over the electrodes, and electrical activity in these cells can be recorded extracellularly. The spontaneous firing of neurons is captured from each electrode on a microsecond timescale providing both temporally and spatially precise data. […] The CCTE_Shafer_MEA_dev assay uses primary cultures of rat cortical neurons. Recordings are made on days post-plating 5, 7, 9 and 12. As these cultures mature over time, neural networks develop functional activity and form cohesive networks in which electrical activity can be highly coordinated. CCTE_Shafer_MEA_dev_bursting_electrodes_number is 1 of 19 assay components of the CCTE_Shafer_MEA_dev assay. It measures the number of electrodes in a well with a burst rate of at least 1 burst (temporally-clustered group of action potential firing) every 2 minutes during a recording in a microelectrode array (MEA) using Axion Biosystems Maestro 768 channel amplifier with the AxIS adaptive spike detector. To collapse across multiple recordings made on days post-plating 5, 7, 9 and 12, the trapezoidal area-under-the-curve of the component is calculated.Data from the assay component CCTE_Shafer_MEA_dev_bursting_electrodes_number was analyzed into 1 assay endpoint. This assay endpoint, CCTE_Shafer_MEA_dev_bursting_electrodes_number, was analyzed in the negative analysis fitting direction relative to DMSO as the negative control and baseline of activity. Using a type of functional reporter, gain or loss-of-signal activity can be used to understand electrical activity.
On the day prior to culture, each well was coated thoroughly with 150 uL of 0.05% polyethyleneimine (PEI, Sigma Cat P3143) in 50 mM HEPES (Sigma Cat H7523) at a pH of 8. The plate was incubated at 37C for one hour. PEI was rinsed out with 500 uL of sterile water three times. Plates were stored at 4C until the day of culture. This culture was plated at a seeding density of 1.5 x 10^5 cells/well on a 48-well MEA plate, prepared as described above. Cells were administered via a 25 uL media/laminin ([…]; Sigma Cat L2020-1MG) drop directly onto the microelectrode array, as adding the cells with the laminin results in better attachment than pre-coating with laminin. After 2 hours, an additional 475 uL of cortical media was added and the cells returned to the incubator. Exposure starts at day 0 of plating and is continued over twelve days of network development until the experiment is terminated. Cells are fed with fresh medium on DIV 5 and 9, following the recordings on those days. The entire volume of media in the well is exchanged and any vehicle or compound treatment is renewed. Complete details are found in OP-NHEERL/ISTD/SBB/TJS/2015-03-r0 (available on request, email shafer.tim@epa.gov). Measurement of the electrical activity is non-invasive, and recordings can be made from the same plate over multiple different days of the culture. In cortical neurons, this allows for the measurement of extracellular action potentials over the period during which networks form in the MEA plate.
As a reminder, the AC50 is the concentration giving half of the maximal activity seen. With `CCCCOCCOCCOCc1cc2c(cc1CCC)OCO2`, the AC50 was 15.9 µM (active).
On the same count and under the same terms, the same measure for `CCCCC(CC)CN1C(=O)C2C3C=CC(C3)C2C1=O` (centres undefined): 4.86 µM (active).
For `C#CCOC(=O)[C@@H](C)Oc1ccc(Oc2ncc(Cl)cc2F)cc1`, the outcome was inactive.
For the compound `CC1(C)C(C=C(Cl)Cl)C1C(=O)OCc1cccc(Oc2ccccc2)c1` (centres undefined), the AC50 is 24.4 µM (active) and 10.1 µM (active).
As for `Oc1ccc(C(c2ccc(O)cc2)C(Cl)(Cl)Cl)cc1`, the AC50 was 10 µM (active).
In the case of `CCCN(CCC)C(=O)SCC`, the outcome was inactive.
With `S=C(S)NCCNC(=S)S.[Mn+2].[S-]C([S-])=NCCN=C([S-])[S-].[Zn+2]`, the AC50 is 7.52 µM (active) and the compound was called inactive.
Regarding `COCCO`, the compound was called inactive.
For the compound `Cc1nn(C)c(Oc2ccccc2)c1C=NOCc1ccc(C(=O)OC(C)(C)C)cc1`, the AC50 is 0.00163 µM (active).
With `OB(O)O`, the compound was called inactive.
`CCN(CC)C(=O)c1cccc(C)c1`: the compound was classed as inactive.
With `CC(C)(c1ccc(O)cc1)c1ccc(O)cc1`, the AC50 was 9.89 µM (active) and 15 µM (active); the compound was called inactive.
